Measurements reported in PubChem BioAssay (NCI).
The panel holds about 83,000 compounds, 20% with a hit somewhere; the sample as a whole holds those more often.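 In brief: 96-well plates, 48 h treatment, single concentration, percent growth endpoint.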 Active and inactive are the calls of the source. The calls were made as follows: active = growth percent below 10; inactive = the rest.

Experiments:
Experiment in all cases: NCI-60 one-dose screen, 48 h (100 = growth as untreated, 0 = no growth, -100 = all killed)
Settings in all cases: 10 µM unless noted
T-47D breast = tested on: T-47D breast
BT-549 breast = tested on: BT-549 breast
MDA-MB-435 melanoma = tested on: MDA-MB-435 melanoma
SW-620 colon = tested on: SW-620 colon
MCF7 breast = tested on: MCF7 breast
HCT-116 colon = tested on: HCT-116 colon
HCC-2998 colon = tested on: HCC-2998 colon
KM12 colon = tested on: KM12 colon

Measured: growth

CCNC(=O)c1[nH]cc(-c2ccccc2)c1-c1cc(OC)c2c(c1OC)OCO2
inactive: T-47D breast 87% | BT-549 breast 98.4% | MDA-MB-435 melanoma 103% | SW-620 colon 97.6% | MCF7 breast 101% | HCT-116 colon 90.7% | HCC-2998 colon 104% | KM12 colon 121%

CCC(=C(c1ccc(OCCN2CCCC2)cc1)c1ccc(OCCN2CCCC2)cc1)c1ccc(Cl)cc1
inactive: BT-549 breast 69.5%
active: T-47D breast -41.6% | MDA-MB-435 melanoma -91.2% | SW-620 colon -77.7% | MCF7 breast -76% | HCT-116 colon -81% | HCC-2998 colon -93.7% | KM12 colon -74.2%

O=C(O)[C@@H]1c2ccccc2-c2ccccc2[C@H]1C(=O)O
inactive: T-47D breast 102% | BT-549 breast 114% | MDA-MB-435 melanoma 100% | SW-620 colon 101% | MCF7 breast 94.6% | HCT-116 colon 92.6% | HCC-2998 colon 100% | KM12 colon 105%

CN1CCN(c2ccc(NC(=O)c3nc4ccc5[nH]ncc5c4c4c3CCCC4)cc2C(F)(F)F)CC1
active: SW-620 colon 5% | HCT-116 colon 2.82%
inactive: T-47D breast 66.5% | BT-549 breast 90.6% | MDA-MB-435 melanoma 29.7% | MCF7 breast 24.6% | HCC-2998 colon 21.1% | KM12 colon 37.9%

S=C(Nc1ccc(-c2nc(N3CCOCC3)c3cccn3n2)cc1)Nc1cccnc1
active: T-47D breast -4.82%
inactive: BT-549 breast 32.8% | MDA-MB-435 melanoma 31.8% | SW-620 colon 46.7% | MCF7 breast 20.4% | HCT-116 colon 17.3% | HCC-2998 colon 32.9% | KM12 colon 28.1%

C=C1C(=O)O[C@H]2[C@H]1CC/C(COC(=O)N[C@H]1C[C@H](O[C@H]3C[C@](O)(C(=O)CO)Cc4c(O)c5c(c(O)c43)C(=O)c3c(OC)cccc3C5=O)O[C@@H](C)[C@H]1O)=C\CC[C@@]1(C)O[C@@H]21
active: SW-620 colon 1.42% | HCT-116 colon 7.69%
inactive: T-47D breast 29.7% | BT-549 breast 22.7% | MDA-MB-435 melanoma 66% | MCF7 breast 12.1% | HCC-2998 colon 99.3% | KM12 colon 90.1%

N#CC1C=CN(CC(N)=O)c2ccc3cccnc3c21 (stereo not given)
inactive: T-47D breast 90.9% | BT-549 breast 102% | MDA-MB-435 melanoma 102% | SW-620 colon 104% | MCF7 breast 85.8% | HCT-116 colon 94.8% | HCC-2998 colon 106% | KM12 colon 105%

N#Cc1c(-c2ccc(Cl)cc2)nc(SCC(=O)NC2=NN=C(c3ccccc3)CS2)[nH]c1=O
inactive: T-47D breast 41.4% | BT-549 breast 91.3% | MDA-MB-435 melanoma 29.5% | SW-620 colon 91.6% | MCF7 breast 47.8% | HCT-116 colon 80.6% | HCC-2998 colon 89.6% | KM12 colon 83.8%

O=C(NCc1ccccc1)Nc1ccccc1CNc1nc(Nc2ccc(OCCN3CCCC3)cc2)ncc1Cl
inactive: T-47D breast 104% | BT-549 breast 96.3% | MDA-MB-435 melanoma 82.9% | SW-620 colon 77.1% | MCF7 breast 65.9% | HCT-116 colon 95.5% | HCC-2998 colon 96.9% | KM12 colon 94.2%

CCOC(=O)c1c(C)c2c(n1C)CSc1cc(C(=O)c3ccccc3)c(=O)[nH]c1-2
inactive: T-47D breast 72.3% [100 µM] | BT-549 breast 93.7% [100 µM] | MDA-MB-435 melanoma 84.6% [100 µM] | SW-620 colon 93.8% [100 µM] | MCF7 breast 90.6% [100 µM] | HCT-116 colon 85.8% [100 µM] | HCC-2998 colon 106% [100 µM] | KM12 colon 97.4% [100 µM]

O=CC1(C2(C=O)c3ccccc3-c3ccccc32)c2ccccc2-c2ccccc21
active: T-47D breast -51% | BT-549 breast -74.3% | MDA-MB-435 melanoma -57.9% | SW-620 colon -29.2% | MCF7 breast -52.4% | HCT-116 colon -60.6% | HCC-2998 colon -41.5% | KM12 colon -44.5%

O=C1c2ccc3c4ccc5c6c(ccc(c7ccc(c2c37)C(=O)N1CCC[P+](c1ccccc1)(c1ccccc1)c1ccccc1)c64)C(=O)N(CCC[P+](c1ccccc1)(c1ccccc1)c1ccccc1)C5=O
active: MDA-MB-435 melanoma 0.931%
inactive: T-47D breast 41.1% | BT-549 breast 74% | SW-620 colon 24.5% | MCF7 breast 37.1% | HCT-116 colon 46% | HCC-2998 colon 25.5% | KM12 colon 10.5%

CC1(C)CC[C@]2(c3nnc(-c4ccncc4)o3)CC[C@H]3C(=CC[C@H]4[C@@]3(C)CC[C@H]3C(C)(C)C(=O)CC[C@]43C)[C@@H]2C1
inactive: T-47D breast 67.4% | BT-549 breast 88.1% | MDA-MB-435 melanoma 78.2% | SW-620 colon 59% | MCF7 breast 53.5% | HCT-116 colon 29% | HCC-2998 colon 75.3% | KM12 colon 70%

Fc1ccc2[nH]cc(-c3nonc3-c3c[nH]c4ccc(Br)cc34)c2c1
active: T-47D breast 3.33% | HCC-2998 colon 2.9% | KM12 colon 7.15%
inactive: BT-549 breast 55.5% | MDA-MB-435 melanoma 47.5% | SW-620 colon 28.5% | MCF7 breast 12.6% | HCT-116 colon 20.2%

Oc1c(Cl)cc(Cl)c2ccc(Cn3cc(-c4cc(C(F)(F)F)cc(C(F)(F)F)c4)nn3)nc12
active: SW-620 colon 4.61% | HCT-116 colon 1.78%
inactive: T-47D breast 33.7% | BT-549 breast 66% | MDA-MB-435 melanoma 43.5% | MCF7 breast 21.2% | HCC-2998 colon 101% | KM12 colon 102%
